Assays:
Assay in all cases: DAPPL (digital affinity profiling via proximity ligation, sequencing); 10 mM Tris-HCl pH 7.5, 50 mM NaCl, 1 mM DTT, 4% glycerol, room temperature, 30 min; GST-TFs on glutathione beads, 16-mer random dsDNA library, 0.1% formaldehyde crosslink after washing; high values mean tight binding
[1] = target: T1, FEV (Homo sapiens, UniProt Q99581 1-238); details: protein: recombinant; tags: N-terminal GST; dsDNA, one strand shown
T1 sequence: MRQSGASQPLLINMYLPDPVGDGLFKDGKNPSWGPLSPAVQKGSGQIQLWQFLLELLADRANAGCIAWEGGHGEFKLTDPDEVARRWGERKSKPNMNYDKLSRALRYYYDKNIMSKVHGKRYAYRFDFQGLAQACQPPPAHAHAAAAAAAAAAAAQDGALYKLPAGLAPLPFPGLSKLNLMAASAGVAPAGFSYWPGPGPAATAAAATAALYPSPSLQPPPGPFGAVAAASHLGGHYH
Outline: (§1)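 Pools were built from human transcription factors expressed in yeast as GST fusions, captured on glutathione beads and DNA-barcoded, along with a tag-only sample. Incubation with 200 nmole of a 16-mer random double-stranded DNA library lasted 30 min at room temperature in Tris/NaCl/DTT/glycerol buffer, and was followed by washing, 0.1% formaldehyde crosslinking, proximity ligation, PCR amplification and Illumina NextSeq500 sequencing. Binding signal is the quotient of each hexamer's read frequency for a factor and its frequency for the tag-only sample.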

[2] = target: ETV5 (Homo sapiens, UniProt P41161 1-510); details: protein: recombinant; tags: N-terminal GST; dsDNA, one strand shown
Chain of ETV5 (P41161 whole entry): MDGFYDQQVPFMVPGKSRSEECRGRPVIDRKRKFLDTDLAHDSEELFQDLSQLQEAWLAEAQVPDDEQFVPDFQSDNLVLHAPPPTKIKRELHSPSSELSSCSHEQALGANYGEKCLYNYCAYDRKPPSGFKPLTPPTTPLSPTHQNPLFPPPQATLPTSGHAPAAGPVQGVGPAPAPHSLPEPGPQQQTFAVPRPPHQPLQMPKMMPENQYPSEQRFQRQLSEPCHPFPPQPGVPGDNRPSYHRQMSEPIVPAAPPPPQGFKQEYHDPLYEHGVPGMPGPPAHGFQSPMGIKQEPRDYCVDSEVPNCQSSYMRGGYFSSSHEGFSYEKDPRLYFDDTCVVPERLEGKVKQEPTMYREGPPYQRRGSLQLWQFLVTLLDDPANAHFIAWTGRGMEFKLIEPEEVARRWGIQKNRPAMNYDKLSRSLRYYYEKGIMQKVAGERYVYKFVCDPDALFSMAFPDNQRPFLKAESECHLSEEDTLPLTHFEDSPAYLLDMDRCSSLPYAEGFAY
Outline: as §1

[3] = target: HSF1 (Homo sapiens, UniProt Q00613 1-529); details: protein: recombinant; tags: N-terminal GST; chain copies: 3; dsDNA, one strand shown
Chain of HSF1 (Q00613 whole entry): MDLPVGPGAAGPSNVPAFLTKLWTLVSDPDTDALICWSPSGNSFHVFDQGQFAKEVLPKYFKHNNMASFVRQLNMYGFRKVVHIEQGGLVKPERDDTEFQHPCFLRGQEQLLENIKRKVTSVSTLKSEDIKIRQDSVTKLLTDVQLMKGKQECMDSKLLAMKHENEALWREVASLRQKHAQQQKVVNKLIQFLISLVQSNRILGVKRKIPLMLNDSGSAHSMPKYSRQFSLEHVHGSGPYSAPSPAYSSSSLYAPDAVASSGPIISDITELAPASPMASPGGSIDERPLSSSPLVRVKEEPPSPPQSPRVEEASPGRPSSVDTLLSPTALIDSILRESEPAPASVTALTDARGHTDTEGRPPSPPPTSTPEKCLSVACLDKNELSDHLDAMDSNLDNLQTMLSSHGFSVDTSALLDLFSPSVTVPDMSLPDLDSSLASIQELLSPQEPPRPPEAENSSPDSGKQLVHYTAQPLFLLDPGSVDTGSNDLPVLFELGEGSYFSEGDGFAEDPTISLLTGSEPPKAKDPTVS
Outline: as §1

[4] = target: T2, SPIC (Homo sapiens, UniProt Q8N5J4 1-248); details: protein: recombinant; tags: N-terminal GST; dsDNA, one strand shown
T2 sequence: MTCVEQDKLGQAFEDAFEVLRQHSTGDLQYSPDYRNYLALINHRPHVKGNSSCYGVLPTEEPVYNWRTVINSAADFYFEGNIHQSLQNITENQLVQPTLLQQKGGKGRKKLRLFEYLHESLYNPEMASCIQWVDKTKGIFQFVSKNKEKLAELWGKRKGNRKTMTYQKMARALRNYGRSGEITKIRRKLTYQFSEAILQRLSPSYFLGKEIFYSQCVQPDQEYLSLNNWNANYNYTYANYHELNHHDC
Outline: as §1

[5] = target: ELF4 (Homo sapiens, UniProt Q99607 1-663); details: protein: recombinant; tags: N-terminal GST; dsDNA, one strand shown
Chain of ELF4 (Q99607 whole entry): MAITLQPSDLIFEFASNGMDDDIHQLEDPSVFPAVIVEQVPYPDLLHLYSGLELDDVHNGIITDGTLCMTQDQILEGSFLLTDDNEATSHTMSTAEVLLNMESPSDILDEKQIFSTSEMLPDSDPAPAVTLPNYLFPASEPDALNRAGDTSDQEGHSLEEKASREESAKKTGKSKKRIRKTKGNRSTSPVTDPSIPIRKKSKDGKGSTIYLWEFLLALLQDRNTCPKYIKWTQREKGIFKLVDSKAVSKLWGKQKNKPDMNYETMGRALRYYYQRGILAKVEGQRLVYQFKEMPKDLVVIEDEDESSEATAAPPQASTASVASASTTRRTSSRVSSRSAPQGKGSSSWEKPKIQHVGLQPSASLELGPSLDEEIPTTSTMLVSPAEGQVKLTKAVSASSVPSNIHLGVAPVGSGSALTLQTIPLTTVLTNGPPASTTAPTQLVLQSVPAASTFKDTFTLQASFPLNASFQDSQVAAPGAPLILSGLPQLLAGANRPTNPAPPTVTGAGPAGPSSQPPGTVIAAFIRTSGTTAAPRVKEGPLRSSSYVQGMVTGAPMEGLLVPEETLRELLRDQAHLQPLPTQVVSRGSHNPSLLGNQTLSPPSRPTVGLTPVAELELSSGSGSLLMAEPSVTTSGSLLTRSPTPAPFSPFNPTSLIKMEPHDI
Outline: as §1

[6] = target: T3, ELK4 (Homo sapiens, UniProt P28324-2 1-405); details: protein: recombinant; tags: N-terminal GST; dsDNA, one strand shown
T3 sequence: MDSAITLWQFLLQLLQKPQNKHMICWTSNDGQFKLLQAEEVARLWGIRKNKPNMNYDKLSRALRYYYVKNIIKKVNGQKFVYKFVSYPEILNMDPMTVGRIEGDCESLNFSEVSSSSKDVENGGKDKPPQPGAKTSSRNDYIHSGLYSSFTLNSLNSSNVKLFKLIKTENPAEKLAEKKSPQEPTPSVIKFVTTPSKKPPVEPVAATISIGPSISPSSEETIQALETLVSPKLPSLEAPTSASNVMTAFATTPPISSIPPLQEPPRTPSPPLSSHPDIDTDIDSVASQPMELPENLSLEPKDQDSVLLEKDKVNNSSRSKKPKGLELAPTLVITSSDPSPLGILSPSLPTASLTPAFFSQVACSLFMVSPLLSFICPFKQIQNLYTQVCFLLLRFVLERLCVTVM
Outline: as §1

[7] = target: T4, ETV2 (Homo sapiens, UniProt O00321 1-342); details: protein: recombinant; tags: N-terminal GST; dsDNA, one strand shown
T4 sequence: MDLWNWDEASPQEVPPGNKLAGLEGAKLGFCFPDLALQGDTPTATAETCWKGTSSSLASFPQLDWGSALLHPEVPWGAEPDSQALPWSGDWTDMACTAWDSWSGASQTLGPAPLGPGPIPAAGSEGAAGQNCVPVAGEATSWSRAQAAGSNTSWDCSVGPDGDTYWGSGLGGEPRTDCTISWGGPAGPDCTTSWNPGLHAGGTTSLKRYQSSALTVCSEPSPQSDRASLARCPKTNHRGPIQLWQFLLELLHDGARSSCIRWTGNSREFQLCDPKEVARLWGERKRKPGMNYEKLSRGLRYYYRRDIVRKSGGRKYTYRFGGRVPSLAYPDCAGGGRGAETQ
Outline: as §1

[8] = target: T5, ELF3 (Homo sapiens, UniProt P78545 1-371); details: protein: recombinant; tags: N-terminal GST; dsDNA, one strand shown
T5 sequence: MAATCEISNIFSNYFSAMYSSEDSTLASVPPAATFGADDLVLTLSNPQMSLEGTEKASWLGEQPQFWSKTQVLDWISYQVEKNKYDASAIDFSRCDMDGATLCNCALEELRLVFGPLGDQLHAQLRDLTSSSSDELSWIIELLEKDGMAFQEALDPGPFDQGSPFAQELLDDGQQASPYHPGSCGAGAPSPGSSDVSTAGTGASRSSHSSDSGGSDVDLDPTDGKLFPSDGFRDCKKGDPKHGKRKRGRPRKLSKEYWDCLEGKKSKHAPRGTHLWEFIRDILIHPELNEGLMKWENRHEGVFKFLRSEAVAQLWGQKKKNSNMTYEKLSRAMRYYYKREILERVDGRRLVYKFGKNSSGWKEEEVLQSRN
Outline: as §1

[9] = target: CRX (Homo sapiens, UniProt O43186 1-299); details: protein: recombinant; tags: N-terminal GST; dsDNA, one strand shown
Chain of CRX (O43186 whole entry): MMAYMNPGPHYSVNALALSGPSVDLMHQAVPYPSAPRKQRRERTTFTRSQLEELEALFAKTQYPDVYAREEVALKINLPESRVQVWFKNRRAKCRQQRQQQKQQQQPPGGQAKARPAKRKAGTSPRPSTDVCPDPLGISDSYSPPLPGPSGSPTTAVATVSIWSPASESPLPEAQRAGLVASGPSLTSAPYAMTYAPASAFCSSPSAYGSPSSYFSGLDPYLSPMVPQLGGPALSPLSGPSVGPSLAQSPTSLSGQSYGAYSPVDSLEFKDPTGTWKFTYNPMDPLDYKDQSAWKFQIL
Outline: as §1

[10] = target: ETV1 (Homo sapiens, UniProt P50549 1-477); details: protein: recombinant; tags: N-terminal GST; dsDNA, one strand shown
Chain of ETV1 (P50549 whole entry): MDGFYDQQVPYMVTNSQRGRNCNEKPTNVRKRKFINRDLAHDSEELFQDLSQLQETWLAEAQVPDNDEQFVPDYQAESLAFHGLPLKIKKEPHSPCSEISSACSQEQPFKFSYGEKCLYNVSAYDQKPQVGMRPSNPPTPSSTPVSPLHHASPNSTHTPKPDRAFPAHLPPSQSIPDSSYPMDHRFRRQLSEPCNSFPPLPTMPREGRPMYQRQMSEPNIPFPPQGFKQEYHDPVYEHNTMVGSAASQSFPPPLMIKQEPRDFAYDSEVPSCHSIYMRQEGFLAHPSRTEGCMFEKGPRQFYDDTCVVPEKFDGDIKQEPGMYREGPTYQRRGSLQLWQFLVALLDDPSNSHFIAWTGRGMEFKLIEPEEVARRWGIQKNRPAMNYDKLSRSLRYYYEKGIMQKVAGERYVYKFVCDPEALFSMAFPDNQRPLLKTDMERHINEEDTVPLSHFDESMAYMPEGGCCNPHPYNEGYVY
Outline: as §1

[11] = target: T6, ERF (Homo sapiens, UniProt P50548 1-548); details: protein: recombinant; tags: N-terminal GST; dsDNA, one strand shown
T6 sequence: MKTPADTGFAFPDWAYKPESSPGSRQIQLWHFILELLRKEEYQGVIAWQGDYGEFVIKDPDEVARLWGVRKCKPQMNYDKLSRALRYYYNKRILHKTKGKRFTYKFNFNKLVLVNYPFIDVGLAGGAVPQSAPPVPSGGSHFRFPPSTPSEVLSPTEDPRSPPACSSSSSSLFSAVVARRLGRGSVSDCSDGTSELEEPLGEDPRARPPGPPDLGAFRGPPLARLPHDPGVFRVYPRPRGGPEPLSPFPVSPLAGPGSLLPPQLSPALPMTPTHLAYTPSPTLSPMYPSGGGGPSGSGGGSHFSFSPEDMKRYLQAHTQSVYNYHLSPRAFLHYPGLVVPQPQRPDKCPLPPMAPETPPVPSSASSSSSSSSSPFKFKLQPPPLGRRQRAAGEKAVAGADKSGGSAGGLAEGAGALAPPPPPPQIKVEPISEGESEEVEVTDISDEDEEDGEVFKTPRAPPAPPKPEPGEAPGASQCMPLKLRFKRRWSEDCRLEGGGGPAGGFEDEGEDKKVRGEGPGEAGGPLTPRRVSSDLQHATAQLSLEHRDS
Outline: as §1

[12] = target: T7, ETV3L (Homo sapiens, UniProt Q6ZN32 1-361); details: protein: recombinant; tags: N-terminal GST; dsDNA, one strand shown
T7 sequence: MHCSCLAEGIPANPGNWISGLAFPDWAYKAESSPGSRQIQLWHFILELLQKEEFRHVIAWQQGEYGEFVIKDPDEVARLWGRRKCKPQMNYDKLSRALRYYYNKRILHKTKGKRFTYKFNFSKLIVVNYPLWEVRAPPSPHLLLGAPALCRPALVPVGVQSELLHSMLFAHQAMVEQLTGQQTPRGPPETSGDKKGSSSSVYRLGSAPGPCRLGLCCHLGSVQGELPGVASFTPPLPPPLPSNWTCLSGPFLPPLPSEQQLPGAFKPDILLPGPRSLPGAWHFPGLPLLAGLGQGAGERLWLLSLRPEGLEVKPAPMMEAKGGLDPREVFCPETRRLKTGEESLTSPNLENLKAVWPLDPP
Outline: as §1

[13] = target: T8, ETS2 (Homo sapiens, UniProt P15036 1-469); details: protein: recombinant; tags: N-terminal GST; dsDNA, one strand shown
T8 sequence: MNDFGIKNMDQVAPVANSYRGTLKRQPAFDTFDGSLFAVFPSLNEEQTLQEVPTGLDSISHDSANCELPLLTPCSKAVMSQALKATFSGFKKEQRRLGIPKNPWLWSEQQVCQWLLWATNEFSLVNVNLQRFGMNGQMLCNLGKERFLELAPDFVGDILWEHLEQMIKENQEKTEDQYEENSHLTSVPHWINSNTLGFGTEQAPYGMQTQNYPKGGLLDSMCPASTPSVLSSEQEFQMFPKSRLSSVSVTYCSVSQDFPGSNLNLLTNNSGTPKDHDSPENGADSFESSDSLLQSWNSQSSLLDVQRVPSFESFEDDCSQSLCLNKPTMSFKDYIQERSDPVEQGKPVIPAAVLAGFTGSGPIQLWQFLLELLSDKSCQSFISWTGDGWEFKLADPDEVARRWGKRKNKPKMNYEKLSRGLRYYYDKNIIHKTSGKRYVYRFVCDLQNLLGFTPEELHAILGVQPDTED
Outline: as §1

[14] = target: T9, SPDEF (Homo sapiens, UniProt O95238 1-335); details: protein: recombinant; tags: N-terminal GST; dsDNA, one strand shown
T9 sequence: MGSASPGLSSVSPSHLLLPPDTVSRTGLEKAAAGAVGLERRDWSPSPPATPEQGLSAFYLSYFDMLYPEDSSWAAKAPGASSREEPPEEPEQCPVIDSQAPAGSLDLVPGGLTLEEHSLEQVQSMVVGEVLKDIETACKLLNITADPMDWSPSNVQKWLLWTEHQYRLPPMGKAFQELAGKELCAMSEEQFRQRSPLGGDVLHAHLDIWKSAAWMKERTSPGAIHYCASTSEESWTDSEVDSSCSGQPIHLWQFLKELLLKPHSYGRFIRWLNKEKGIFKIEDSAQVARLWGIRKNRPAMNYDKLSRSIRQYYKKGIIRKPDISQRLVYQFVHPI
Outline: as §1

[15] = target: T10, ETV7 (Homo sapiens, UniProt Q9Y603 1-341); details: protein: recombinant; tags: N-terminal GST; dsDNA, one strand shown
T10 sequence: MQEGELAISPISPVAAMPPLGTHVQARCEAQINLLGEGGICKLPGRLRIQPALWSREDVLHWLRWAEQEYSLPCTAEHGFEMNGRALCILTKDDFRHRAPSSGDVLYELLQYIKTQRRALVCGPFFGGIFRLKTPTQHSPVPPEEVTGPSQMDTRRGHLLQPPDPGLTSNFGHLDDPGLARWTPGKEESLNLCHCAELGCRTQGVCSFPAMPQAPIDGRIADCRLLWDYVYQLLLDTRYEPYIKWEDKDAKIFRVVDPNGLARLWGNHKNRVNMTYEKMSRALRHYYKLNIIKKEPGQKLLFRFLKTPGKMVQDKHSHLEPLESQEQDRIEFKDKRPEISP
Outline: as §1

[16] = target: T11, ELF5 (Homo sapiens, UniProt Q9UKW6-2 1-255); details: protein: recombinant; tags: N-terminal GST; dsDNA, one strand shown
T11 sequence: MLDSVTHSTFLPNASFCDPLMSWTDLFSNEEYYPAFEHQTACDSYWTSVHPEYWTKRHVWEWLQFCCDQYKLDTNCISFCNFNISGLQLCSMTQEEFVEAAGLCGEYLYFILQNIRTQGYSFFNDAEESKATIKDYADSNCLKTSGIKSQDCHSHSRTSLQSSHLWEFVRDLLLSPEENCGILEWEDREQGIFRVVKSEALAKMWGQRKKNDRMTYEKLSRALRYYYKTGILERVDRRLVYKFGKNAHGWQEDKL
Outline: as §1

[17] = target: T12, ETV3 (Homo sapiens, UniProt P41162-2 1-143); details: protein: recombinant; tags: N-terminal GST; dsDNA, one strand shown
T12 sequence: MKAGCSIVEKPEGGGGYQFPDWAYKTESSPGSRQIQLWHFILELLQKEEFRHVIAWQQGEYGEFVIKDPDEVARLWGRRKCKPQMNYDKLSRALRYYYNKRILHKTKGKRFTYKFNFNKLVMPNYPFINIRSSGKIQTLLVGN
Outline: as §1

[18] = target: ETV6 (Homo sapiens, UniProt P41212 1-452); details: protein: recombinant; tags: N-terminal GST; dsDNA, one strand shown
Chain of ETV6 (P41212 whole entry): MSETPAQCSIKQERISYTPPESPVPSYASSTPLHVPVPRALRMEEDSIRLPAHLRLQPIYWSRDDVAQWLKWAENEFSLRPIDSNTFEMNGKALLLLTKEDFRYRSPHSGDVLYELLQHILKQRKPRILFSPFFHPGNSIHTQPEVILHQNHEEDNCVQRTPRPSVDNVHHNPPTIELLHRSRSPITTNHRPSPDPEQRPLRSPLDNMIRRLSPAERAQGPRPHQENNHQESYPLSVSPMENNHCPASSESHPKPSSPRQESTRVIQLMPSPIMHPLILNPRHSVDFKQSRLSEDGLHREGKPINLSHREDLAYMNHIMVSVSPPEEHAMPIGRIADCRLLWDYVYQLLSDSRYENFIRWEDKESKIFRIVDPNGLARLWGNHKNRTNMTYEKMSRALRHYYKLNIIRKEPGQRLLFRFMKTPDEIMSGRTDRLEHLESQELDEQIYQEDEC
Outline: as §1

## TGAATA
[1]
  binding signal: 1.06 fold enrichment (6-mer frequency, TF over GST control)
[2]
  binding signal: 1.13 fold enrichment (6-mer frequency, TF over GST control)
[3]
  binding signal: 1.24 fold enrichment (6-mer frequency, TF over GST control)
[4]
  binding signal: 1.22 fold enrichment (6-mer frequency, TF over GST control)
[5]
  binding signal: 1.13 fold enrichment (6-mer frequency, TF over GST control)
[6]
  binding signal: 1.12 fold enrichment (6-mer frequency, TF over GST control)
[7]
  binding signal: 1 fold enrichment (6-mer frequency, TF over GST control)
[8]
  binding signal: 1.08 fold enrichment (6-mer frequency, TF over GST control)
[9]
  binding signal: 1.16 fold enrichment (6-mer frequency, TF over GST control)
[10]
  binding signal: 1.15 fold enrichment (6-mer frequency, TF over GST control)
[11]
  binding signal: 1.16 fold enrichment (6-mer frequency, TF over GST control)
[12]
  binding signal: 1.11 fold enrichment (6-mer frequency, TF over GST control)
[13]
  binding signal: 1.05 fold enrichment (6-mer frequency, TF over GST control)
[14]
  binding signal: 1.09 fold enrichment (6-mer frequency, TF over GST control)
[15]
  binding signal: 1.05 fold enrichment (6-mer frequency, TF over GST control)
[16]
  binding signal: 1.07 fold enrichment (6-mer frequency, TF over GST control)
[17]
  binding signal: 1.14 fold enrichment (6-mer frequency, TF over GST control)
[18]
  binding signal: 1.08 fold enrichment (6-mer frequency, TF over GST control)

Source: paper PMC7862700, “An all-to-all approach to the identification of sequence-specific readers for epigenetic DNA modifications on cytosine”
